Assay results: PubChem BioAssay AID687016 (The Scripps Research Institute Molecular Screening Center, 2013)
“And” between values parts separate entries of the source, which are not always exact repeats. Equal entries are not always repeated. About 2,800 (0.76%) of roughly 370,000 compounds were called active. Rule as the data show it: active = inhibition above about 21%; inactive = the rest. The full list was thinned out, with actives kept by preference. The source holds several records for some structures; these can differ, active in one and inactive in another.

What follows are compounds tested against E3 ubiquitin-protein ligase UHRF1 (Homo sapiens) (UniProt Q96T88) (assay: UHRF1 methylated DNA binding inhibitors, primary screen, counter-screen for MBD2 inhibitor project, biochemical, TR-FRET, human UHRF1, single concentration (AID 687016;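 also: UHRF1 SRA domain binding a hemimethylated CpG hairpin DNA probe; 0% = median of test compound wells and 100% = reference inhibitor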)). Conditions: UHRF1 binding to methylated oligo, at 4.4 µM, stronger effect = higher value.
Sequence of E3 ubiquitin-protein ligase UHRF1 (Homo sapiens) (Q96T88 whole entry, looked up, the tested form may be a part): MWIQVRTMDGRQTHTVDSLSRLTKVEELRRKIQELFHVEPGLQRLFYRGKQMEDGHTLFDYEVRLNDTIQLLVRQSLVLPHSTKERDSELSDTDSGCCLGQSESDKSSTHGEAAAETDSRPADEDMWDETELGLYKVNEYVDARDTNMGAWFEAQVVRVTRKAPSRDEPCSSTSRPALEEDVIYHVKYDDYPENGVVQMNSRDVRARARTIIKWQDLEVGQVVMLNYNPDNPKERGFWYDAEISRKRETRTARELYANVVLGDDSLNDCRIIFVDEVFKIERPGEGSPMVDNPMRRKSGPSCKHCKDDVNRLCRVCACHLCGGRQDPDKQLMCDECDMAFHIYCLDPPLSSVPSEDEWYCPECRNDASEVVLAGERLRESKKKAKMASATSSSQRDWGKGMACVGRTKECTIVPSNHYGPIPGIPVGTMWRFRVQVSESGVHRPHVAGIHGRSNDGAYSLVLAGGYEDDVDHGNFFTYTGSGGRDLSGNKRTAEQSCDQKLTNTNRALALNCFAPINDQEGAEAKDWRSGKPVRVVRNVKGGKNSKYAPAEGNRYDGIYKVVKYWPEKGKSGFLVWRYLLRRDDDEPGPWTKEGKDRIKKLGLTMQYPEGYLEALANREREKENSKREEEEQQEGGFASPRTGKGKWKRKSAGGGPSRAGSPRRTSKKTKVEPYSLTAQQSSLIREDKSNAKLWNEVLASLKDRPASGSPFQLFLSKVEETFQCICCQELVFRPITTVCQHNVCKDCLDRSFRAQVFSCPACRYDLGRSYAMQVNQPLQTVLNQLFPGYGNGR

| Compound | inhibition |
| --- | --- |
| O=C(Nc1nc2ccc(Cl)cc2s1)c1cc(-c2ccc(Cl)cc2)nc2ccccc12 | 1.94% (inactive) |
| CCN(CC(=O)Nc1ccc(NC(C)=O)cc1)C(=O)C1CC(=O)N(Cc2ccc(C)cc2)C1 (stereo not drawn) | 21.3% (active) |
| COc1ccc(-n2c(SCC(=O)Nc3ccccc3-c3ccccc3)nnc2-c2cccnc2)cc1 | 1.25% (inactive) |
| Cc1cc(C)n2ncc(C(=O)Nc3ccc4c(c3)OCCO4)c2n1 | -6.73% (inactive) |
| COC1=C[C@H](C(=O)NCCNC(C)=O)[C@H](C)[C@@H](c2ccccc2)CC1=O | -3.81% (inactive) |
| O=C(NCC(c1cccs1)N1CCOCC1)c1cc(Cl)ccc1[N+](=O)[O-] (stereo not drawn) | 29.1% (active) |
| CC(C)(C)Cc1c(C2CCCCC2)nc2ccc(Br)cn12 | 0.2% (inactive) |
| CC(C)(C)OC(=O)NCCc1ccccc1/C=C/S(=O)(=O)NCc1ccc(F)cc1 | 3.54% (inactive) |
| Cc1cc(=O)[nH]c(SCC(=O)Nc2ccc(F)cc2F)n1 | -1.2% (inactive) |
| COc1ccc(CCNc2nc(-c3cccc(NC(C)=O)c3)cs2)cc1OC | 63% (active) |
| O=C(Cn1c[n+](CC(=O)c2ccc([N+](=O)[O-])cc2)cn1)c1ccc([N+](=O)[O-])cc1 | 50.5% (active) and -2.04% (inactive) |
| CNS(=O)(=O)c1cccc(C(=O)OCC(=O)N2c3ccccc3NC(=O)C2(C)C)c1 | 5.39% (inactive) |
| Fc1ccc(Br)cc1/C=N/n1cnnc1 | -0.98% (inactive) |
| O=C(OCC(=O)N1CCN(c2ccccc2)CC1)c1ccc([N+](=O)[O-])s1 | -3.28% (inactive) |
| Cc1cc(C)c(OCCN2CC(C)OC(C)C2)c(Br)c1 (stereo not drawn) | 22.5% (active) |
| COC(=O)c1ccc2nc(-c3ccccc3)c(Cc3ccc(OC)cc3C)n2c1 | 22.1% (active) |
| C=CCN1C(=O)[C@H](CC(=O)N2CCN(C(=O)OCC)CC2)[C@@]2(C(=O)OCC)CCCC=C12 | -2.61% (inactive) |
| CC(OC(=O)/C=C/c1ccccc1)C(=O)Nc1ccc(C(N)=O)cc1 (stereo not drawn) | -0.02% (inactive) |
| COc1cccc2c1C(=O)c1c(O)c3c(c(O)c1C2=O)CC(O)(C(C)=NNC(=O)c1ccc(Cl)c(Cl)c1)CC3OC1CC(N)C(O)C(C)O1 (stereo not drawn) | 96% (active) |
| CCOc1ccc(Oc2c(Cl)cnn(-c3ccc(C)cc3)c2=O)cc1 | 0.41% (inactive) |
| COc1ccc(NS(=O)(=O)c2ccc(C)c(C(=O)NCC(c3cccs3)N3CCOCC3)c2)cc1 (stereo not drawn) | 3.98% (inactive) |

| Compound | inhibition |
| --- | --- |
| O=C(NC1CCCCN(Cc2cccc(C(F)(F)F)c2)C1=O)c1ccccc1I (stereo not drawn) | -2.03% (inactive) |
| O=C(CSc1nc2ccccc2s1)N=Nc1c(O)[nH]c2ccccc12 | -3.32% (inactive) |
| O=C(CSc1nnc(COc2ccccc2)n1Cc1ccco1)c1ccc2ccccc2c1 | -1.9% (inactive) |
| Oc1c(CN2CCOCC2)ccc(CN2CCOCC2)c1O | 25.4% (active) |
| Cc1ccc(S(=O)(=O)n2cnc3ccccc32)c(C)c1 | 8.08% (inactive) |
| CCN(CC)CCCNC(=O)Cn1cnc2sc(C)c(S(=O)(=O)N3CCN(c4ncccn4)CC3)c2c1=O | 31.2% (active) |
| O=C(C1CCCN1S(=O)(=O)c1ccccc1)N1CCc2ccccc2C1 (stereo not drawn) | 1.67% (inactive) |
| COC(=O)c1ccc(NC(=S)NN2CCOCC2)cc1 | -1.42% (inactive) |
| CC(C)(C)C(=O)Nc1ccc(-c2cn3cccnc3n2)cc1 | -3.25% (inactive) |
| CC(=O)N1CCCN(C2=Nc3ccccc3Sc3ccccc32)CC1 | 11.8% (inactive) |
| Cc1ccc(-n2c(SCC(=O)Nc3ccc(S(=O)(=O)Nc4nccs4)cc3)nnc2-c2ccccn2)cc1 | 2.8% (inactive) |
| Cc1noc(C)c1S(=O)(=O)N1CCCC(C(=O)Nc2nccs2)C1 (stereo not drawn) | -1.61% (inactive) |
| O=C(NC1CCCCN(Cc2ccc(Cl)cc2)C1=O)c1ccc(Br)cc1 (stereo not drawn) | -3.02% (inactive) |
| Cc1cccc(NC(=O)CSc2nnc(CCCCCNC(=O)OC(C)(C)C)o2)c1C | 34.9% (active) |
| CCCCCC(=O)Nc1ccc(-c2cn3cccnc3n2)cc1 | 23.5% (active) |
| Cc1nn(-c2ccccc2)c(Cl)c1/C=N/NC(=O)c1nn(C)cc1[N+](=O)[O-] | 23.8% (active) |
| CN(C)[C@H]1CCN(c2cccc3c2S(=O)(=O)N2CC[C@H](C2)O3)C1 | -0.6% (inactive) |
| Cc1c(CN2CCC(C)CC2)c(=O)n(-c2ccccc2)n1C | 2.11% (inactive) |
| COc1ccc(-n2c(COc3ccc(C)cc3)nnc2SCC(=O)Nc2ccc(Oc3ccccc3)cc2)cc1 | -5.28% (inactive) |
| Cc1ccc(CN2CC(C(=O)N3CCN(S(=O)(=O)c4ccccc4)CC3)CC2=O)cc1 (stereo not drawn) | 9.15% (inactive) |
| Nc1[nH]c(/C=C2/CCCCC2n2[nH]c(=O)n(-c3ccccc3)c2=O)c(Cc2ccccc2)[n+]1Cc1ccccc1 (stereo not drawn) | 15.8% (inactive) |

| Compound | inhibition |
| --- | --- |
| COC(=O)c1ccccc1-n1cc(COC(=O)NCCc2ccccc2)nn1 | 0.82% (inactive) |
| O=C(CSc1nnc(COc2ccccc2)n1-c1ccc(Cl)cc1)Nc1ccc2c(c1)OCO2 | 1.16% (inactive) |
| Cc1cc(NC(=O)COC(=O)COc2ccc(Cl)cc2C)c([N+](=O)[O-])cc1C | 23% (active) |
| COc1ccc(C(=O)N2CCC(C(=O)Nc3ccc(C)cc3)CC2)cc1 | 98.2% (active) |
| CCCCCCCCNS(=O)(=O)/C=C/c1cc(C)ccc1CNC(=O)OC(C)(C)C | -7.08% (inactive) |
| Cc1cc(Br)cn2c(Cc3ccccc3C(F)(F)F)c(C3CCCCC3)nc12 | 11.3% (inactive) |
| Cc1cc(NS(=O)(=O)c2ccc(NC(=O)CSc3nnc(SCc4ccc(F)cc4)s3)cc2)nc(C)n1 | 3.58% (inactive) |
| Cc1ccnc(SC2CC(=O)N(c3ccccc3)C2=O)n1 (stereo not drawn) | -0.14% (inactive) |
| COc1ccc(Cn2ccc3ccc(-c4ccc5ccn(Cc6ccccc6C)c5c4)cc32)cc1 | -0.92% (inactive) |
| CCOc1ccc(N(CC(=O)NCCc2ccc(F)cc2)S(=O)(=O)c2ccccc2)cc1 | 16.8% (inactive) |
| COc1ccc(C(=O)NCCSc2ccccc2C)cc1 | 0.98% (inactive) |
| CCOC(=O)N1CCN(C(=O)C[C@@H]2C(=O)N(CCc3ccc(Cl)cc3)C3=CCCC[C@]32C(=O)OCC)CC1 | -0.31% (inactive) |
| COc1ccc(C)c(Cn2c(-c3nonc3N)nc3ccccc32)c1 | -5.53% (inactive) |
| CCCC1CCC2(CCCN2CCOC(=O)NCc2ccccc2)CC1 (stereo not drawn) | 0.86% (inactive) |
| CCOC(=O)c1sc2nc(C)nc(SCC(N)=O)c2c1C | -1.2% (inactive) |
| Cc1cc(C)nc(NC(=S)N2CCN(c3ccc(C(F)(F)F)cn3)CC2)c1 | -0.11% (inactive) |
| CC(=O)c1ccc(OCC(=O)N(C)C2CCS(=O)(=O)C2)cc1 (stereo not drawn) | 1.81% (inactive) |
| O=C(c1ccc(C(F)(F)F)cc1)N1CCC(=O)N([C@H](COCc2ccccc2)Cc2ccccc2)CC1 | -0.62% (inactive) |
| CCOC(=O)N1CCN(C(=O)C[C@H]2C[C@@]3(C(=O)OC)C(=C[C@H](C(C)(C)C)O[C@@H]3C)N(Cc3ccc(Cl)cc3Cl)C2=O)CC1 | 0.78% (inactive) |
| COc1ccnc(C(=O)N2CCC(Oc3cccnc3)CC2)c1 | -0.76% (inactive) |
| COC(=O)C[C@@H]1CC[C@@H]2[C@@H](COc3ccc(NC(=O)Nc4ccc(F)c(F)c4)cc3C(=O)N2C)O1 | 0.81% (inactive) |

| Compound | inhibition |
| --- | --- |
| COCCCN1C(=O)C(CC(=O)NCc2cccs2)CC(C(=O)N2CCOCC2)=C1C (stereo not drawn) | 0.04% (inactive) |
| COc1ccc(C(=O)OCC(=O)c2ccc(C)c(S(=O)(=O)N3CCOCC3)c2)cc1OC | -0.9% (inactive) |
| O=C1Nc2ccccc2OC1CC(=O)N1CCCCCCC1 (stereo not drawn) | -2.05% (inactive) |
| COC(=O)[C@]12C[C@H](CC(=O)N3CCN(C(=O)C4CC4)CC3)C(=O)N(CCC3=CCCCC3)C1=C[C@H](C(C)C)O[C@@H]2C1CC1 | -0.03% (inactive) |
| Cc1ccc(-c2nn(-c3ccc(F)cc3)cc2C(=O)NCC(c2cccs2)N2CCOCC2)cc1 (stereo not drawn) | -1.94% (inactive) |
| Nn1c(SCC(=O)Nc2cccc3ccccc23)nnc1-c1cc(-c2ccc(F)cc2)n[nH]1 | -1.05% (inactive) |
| Cc1cc(C)cc(OCC(=O)NNC(=O)CCN2C(=O)c3ccccc3C2=O)c1 | -0.19% (inactive) |
| Cc1ccc(C(=O)N(Cc2ccccn2)CC2CCCO2)cc1 (stereo not drawn) | 0.72% (inactive) |
| NC(=O)c1ccc(CN2CCC(Cc3ccccc3)CC2)cc1 | -0.37% (inactive) |
| C=CCOc1ccc(/C=C/C(=O)OC(C)C(=O)Nc2ccc(NC(C)=O)cc2)cc1 (stereo not drawn) | 0.2% (inactive) |
| Cc1ccc(NC(=O)C2CCCN(S(=O)(=O)c3c(C)noc3C)C2)c(C)c1 (stereo not drawn) | -1.46% (inactive) |
| Cc1ccc2nc3c(cc(C(=O)NCCc4ccccc4)c(=N)n3CC3CCCO3)c(=O)n2c1 (stereo not drawn) | -6.46% (inactive) |
| COC(=O)C[C@@H]1CC[C@H]2[C@@H](COc3ccc(NS(=O)(=O)CC(F)(F)F)cc3C(=O)N2C)O1 | 1.54% (inactive) |
| CC(C)CNc1cccc2c1S(=O)(=O)N(Cc1cn(Cc3ccccc3C(F)(F)F)nn1)Cc1ccccc1O2 | 1.83% (inactive) |
| COc1ccc(-c2[nH][nH]c(=O)c2NC(=O)c2ccc([N+](=O)[O-])cc2)cc1 | -5.21% (inactive) |
| CCOC(=O)[C@]12CCCCC/C=C\1N(Cc1ccc(OC)cc1)C(=O)[C@H]2CC(=O)NCc1ccc(C)o1 | -2.03% (inactive) |
| CCN(CC)CCOc1ccc2c(c1)C(=NNC(=O)c1ccccn1)c1cc(OCCN(CC)CC)ccc1-2 | 105% (active) |
| COc1ccc(-n2c(SCC(=O)Nc3ccc(C)c(Cl)c3)nc3ccccc3c2=O)cc1 | 0.63% (inactive) |
| N#CCC[C@H]1CC[C@]2(CCCN(Cc3ccc(Cl)cc3)C2)O1 | 3.52% (inactive) |
| O=C(Nc1ccc(N2CCN(C(=O)c3cccs3)CC2)cc1)c1cccnc1Cl | -0.07% (inactive) |
